In the library only some 4.2% were active in any assay of this set; here they are far more common.
RecA intein inh – inhibitors of M. tuberculosis RecA intein splicing; P9WHJ3; cell-free RecA intein splicing, fluorescence; inhibition, % (test concentration not listed); hit rate 0.75% among 290,000; AID 2221; in the data active = inhibition above about 30%
Target sequence (P9WHJ3 whole entry, looked up): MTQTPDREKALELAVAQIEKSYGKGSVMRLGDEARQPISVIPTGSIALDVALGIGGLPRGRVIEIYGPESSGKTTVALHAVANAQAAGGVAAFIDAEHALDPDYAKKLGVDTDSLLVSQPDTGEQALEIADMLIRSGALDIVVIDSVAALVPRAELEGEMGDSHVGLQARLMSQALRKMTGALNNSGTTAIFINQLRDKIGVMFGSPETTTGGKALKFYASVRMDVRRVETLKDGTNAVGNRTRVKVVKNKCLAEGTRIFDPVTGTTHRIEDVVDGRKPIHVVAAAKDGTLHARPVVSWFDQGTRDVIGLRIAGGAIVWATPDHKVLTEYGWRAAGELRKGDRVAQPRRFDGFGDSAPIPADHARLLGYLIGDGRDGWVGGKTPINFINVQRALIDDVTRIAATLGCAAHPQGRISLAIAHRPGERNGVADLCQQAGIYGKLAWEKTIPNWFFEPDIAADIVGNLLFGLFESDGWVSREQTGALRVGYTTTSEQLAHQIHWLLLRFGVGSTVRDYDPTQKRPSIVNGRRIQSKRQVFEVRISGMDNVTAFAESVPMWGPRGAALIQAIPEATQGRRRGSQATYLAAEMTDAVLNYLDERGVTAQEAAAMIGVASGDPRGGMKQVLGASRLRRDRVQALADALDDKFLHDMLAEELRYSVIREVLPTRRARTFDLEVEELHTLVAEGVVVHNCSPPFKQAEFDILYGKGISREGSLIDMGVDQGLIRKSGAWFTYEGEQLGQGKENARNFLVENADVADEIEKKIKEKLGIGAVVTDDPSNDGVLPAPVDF
PrPC surface inh – reduces human prion protein on the cell surface; P04156; cell surface PrPC, TR-FRET read-out; inhibition, % at 13.8 µM; hit rate 0.43% among 370,000; AID 720596; in the data active = inhibition above about 24%
BJeLR lethal – kills HRASV12-expressing BJeLR cells. BJeLR (HRASV12) viability, CellTiter-Glo ATP luminescence, 48 h. inhibition, % (concentration not given with the values). hit rate 0.17% among 300,000. AID 1554; in the data active = inhibition above about 50%
GDH-TPI counter – GDH-TPI coupled enzyme inhibition counter-screen | inhibition, % at 4.8 µM | hit rate 1.2% among 360,000 | GDH-TPI coupled enzyme counterscreen, NADH absorbance; in the data active = inhibition above about 30%
FBA Mtb inh – inhibits M. tuberculosis FBA enzyme | AID 588726 | purified M. tuberculosis FBA, fluorescence read-out | inhibition, % at 1 µM | hit rate 2.3% among 360,000 | P9WQA3; in the data active = inhibition above about 27%
A number is an active result; . = inactive; / = no result shown; + = active, no number.

SMILES | RecA intein inh | PrPC surface inh | BJeLR lethal | GDH-TPI counter | FBA Mtb inh
COc1cccc(/C=N/Nc2nn3cnnc3c3ccccc23)c1O | . | . | . | 32 | .
COc1ccc(S(=O)(=O)Nc2nc3ccccc3nc2NCC2CCCO2)cc1 (centres undefined) | . | . | . | . | 27
Cc1ccc(-c2csc(/C(C#N)=C(\O)CN3CCN(C(=O)c4ccco4)CC3)n2)cc1 | . | . | . | 31 | .
CS(=O)(=O)c1ccc2nc(NC(=O)c3cccc([N+](=O)[O-])c3)sc2c1 | . | . | . | 39 | .
COc1ccccc1OCC(=O)Nc1cccc(-c2nnc(-c3ccco3)o2)c1 | . | . | . | . | .
CCC(CC)C(=O)Nc1ccc(-c2cn3cccnc3n2)cc1 | . | . | . | . | +
Cc1ccc(Cn2nnc3c2-c2ccccc2S(=O)(=O)N(C(C)(C)C)C3)cc1 | / | . | / | / | /
COc1ccc(OC)c(N2CC(O)=C(c3nc4ccccc4s3)C2=N)c1 | . | . | . | 36 | .
Cc1cc(NCc2ccco2)nc2cc(O)ccc12 | . | . | . | . | 124
CCCC[C@H]1C2CC(OC(=O)Nc3ccc(C)cc3)C(C2)[C@H]2CCCCN21 (some centres undefined) | / | . | / | / | /
C#CCNC(=O)C[C@@H]1C(=O)N(CC=C)/C2=C/CCCCC[C@]21C(=O)OCC | / | . | / | / | /
O=C(Cc1ccc(Cl)cc1)Nc1cccc(-c2nnc(-c3ccco3)o2)c1 | . | . | . | . | .
C=C1[C@@H]2CC[C@H]3[C@]4(C)[C@@H](O)CC[C@@](C)(C(=O)OC)[C@H]4C[C@H](O)[C@]3(C2)[C@H]1O | / | . | / | / | /
O=C(CSc1cccc2cccnc12)N/N=C/c1ccc(O)cc1 | . | . | . | 47 | .
COc1ccccc1C(=O)NC(=O)COC(=O)c1nccnc1N | / | . | / | . | 144
O=C(O)C/C(=C\c1ccc(N2CCOCC2)c([N+](=O)[O-])c1)c1nc2ccccc2s1 | . | . | . | 33 | .
Cc1ccc(N=c2oc3cc(O)ccc3cc2C(N)=O)cc1 | . | . | . | . | +
CC(=O)Nc1ccc(C(CCCc2ccccc2)C2=CCCCC2)cc1 (centres undefined) | / | . | / | / | /
CC(C)C[C@H]1COc2cccc(F)c2S(=O)(=O)N1Cc1cn(Cc2ccc(F)cc2)nn1 | / | . | / | / | /
CC(=O)c1cc2cc(O)ccc2o1 | . | . | . | . | +
COc1ccc(C)cc1NS(=O)(=O)c1ccc(NC(=O)CN(c2cc([N+](=O)[O-])ccc2C)S(C)(=O)=O)cc1 | . | . | 109 | . | .
Cc1ccc(CN2CCCCC(NC(=O)c3ccccc3)C2=O)cc1 (centres undefined) | / | . | / | / | /
N=c1oc2ccccc2cc1C(=O)Nc1ccc(F)cc1 | . | . | . | . | 64
Cc1cc2nc(-c3ccc[nH]c3=O)n(Cc3cccc(F)c3)c2cc1C | . | . | . | . | 149
CCc1cc(=O)oc2cc(C)cc(OC(=O)c3ccco3)c12 | . | . | . | . | .
SMILES | RecA intein inh | PrPC surface inh | BJeLR lethal | GDH-TPI counter | FBA Mtb inh
CCCc1cc(=O)oc2cc(C)c(CN3CCCC3)c(O)c12 | . | . | . | . | .
O=C(Nc1cccc(S(=O)(=O)Nc2ccc(Cl)cc2)c1)c1ccc(Cl)nc1 | . | 29 | . | . | .
CC(=O)c1cc(-c2cc(C(F)(F)F)cc(C(F)(F)F)c2)c(=O)n2c1CCC2 | / | . | / | / | /
C=CCN1C(=O)[C@@H](CC(=O)NCCCN2CCCC2=O)[C@]2(C(=O)OCC)CCCCC/C=C/12 | / | . | / | / | /
O=C1C2C3C=CC(C4CC34)C2C(=O)N1/N=C/c1ccc(-c2ccc(F)cc2[N+](=O)[O-])o1 (centres undefined) | . | . | . | 32 | .
CCCCC(=O)N/N=C/c1ccc(-c2ccc([N+](=O)[O-])cc2)o1 | . | . | . | . | .
CC(Cl)C(=O)N1CCC(C(=O)NCC2COc3ccccc3O2)CC1 (centres undefined) | / | . | / | / | /
CC1(C)CC(=O)C(C=Nc2ccc3[nH]ncc3c2)=C(O)C1 | . | . | . | 36 | .
CCCOc1ccc(C(=O)N/N=C/c2ccc(-c3ccc(S(=O)(=O)Nc4ncccn4)cc3)o2)cc1 | . | . | . | 33 | .
COC(=O)[C@]12C[C@H](CC(=O)NCCc3ccccc3OC)C(=O)N(CCc3ccc(OC)c(OC)c3)C1=C[C@H](COCc1ccccc1)O[C@@H]2C | / | . | / | / | /
CC(=O)Oc1ccc2c(C)cc(=O)oc2c1 | . | . | . | . | +
COC(=O)Cc1c(C)c2ccc(OCc3nn[nH]n3)c(C)c2oc1=O | . | . | . | . | 160
COc1cccc(C(=O)N2CCC(Oc3cccnc3)CC2)c1 | / | . | / | / | /
COc1ccc(CN(CCN2CCOCC2)C(=O)c2cccc(F)c2F)cc1OC | / | . | / | / | /
O=C(Cc1ccc(Cl)c(Cl)c1)Nc1ccc(S(=O)(=O)Nc2ccon2)cc1 | / | . | / | / | /
CCCCn1c(-c2ccccc2C)nc2cc3[nH]c(=O)c(C(C)C)nc3cc21 | . | . | . | . | .
Cc1nc(N(C)C)c2sc(=S)n(C)c2n1 | . | . | . | 31 | .
O=C(NC1CCCCN(Cc2ccc(Cl)cc2)C1=O)c1ccc(F)c(F)c1 (centres undefined) | / | . | / | / | /
COc1ccccc1C(=O)NC1CCCCN(Cc2ccc(OC(F)(F)F)cc2)C1=O (centres undefined) | / | . | / | / | /
COc1cccc2sc(Nc3nnc(-c4cccs4)o3)nc12 | . | . | . | . | .
COc1ccc(C(=O)/C=C/C(=O)N(CC(=O)NC2CCCCC2)Cc2ccccc2OC)c(O)c1 | . | . | 51 | . | .
COc1ccc(C)cc1NC(=O)c1cnc2scc(C)n2c1=O | / | . | / | . | .
NS(=O)(=O)c1ccc(CNC(=O)/C=C/c2ccccc2)cc1 | . | . | . | . | .
CCC(CC)NC(=O)O[C@H]1CC[C@@]23CCCN2C(=O)CCC[C@H]3C1 | / | . | / | / | /
Cc1ccc(/C(O)=C2/C(=O)C(=O)N(Cc3cccnc3)C2c2ccccn2)cc1 (centres undefined) | / | . | . | 38 | .
SMILES | RecA intein inh | PrPC surface inh | BJeLR lethal | GDH-TPI counter | FBA Mtb inh
Cc1ccc(S(=O)(=O)/N=C2\C=C(NS(=O)(=O)c3ccccc3)C(=O)c3ccccc32)c(C)c1 | / | . | / | . | .
O=C(/C=C/c1cccs1)Nc1ccncc1 | . | . | . | 36 | .
O=C(CC1S/C(=N/N=C/c2ccco2)NC1=O)Nc1ccccc1 (centres undefined) | . | . | . | . | .
O=C1C(SCCO)=C(SCCO)C(=O)c2ccccc21 | / | 65 | / | . | .
COC(=O)N1C[C@H](OCc2ccc3c(c2)OCO3)[C@H]2C[C@@H]1c1ccccc1O2 | / | . | / | / | /
COc1ccc(C(=O)/C=C/c2ccc(OCc3ccccc3)cc2)cc1CSCC(=O)O | . | . | . | 40 | .
NNc1nc(-c2ccccc2)c2ccccc2n1 | . | . | . | . | .
CCN(CC)Cc1c(O)ccc2c(C)c(CC(=O)OC)c(=O)oc12 | . | . | . | . | +
Cc1cc(=O)n2[nH]c(-c3ccc(C(C)(C)C)cc3)cc2n1 | . | . | . | . | 36
Nc1nc2nc(-c3cccs3)cc(C(F)(F)F)n2n1 | . | . | . | . | +
CCOc1ccc(CN(C)C(=O)CCl)cc1 | 55 | . | . | . | .
COc1cc(COc2ccc3c(C)c(CC(=O)O)c(=O)oc3c2C)cc(OC)c1OC | . | . | . | . | .

Compound activity as filed in PubChem.
